Source: PubChem BioAssay
Rows were chosen to be rich in hits. Some 4.1% of all compounds tested hit in one or more screens of this group.
hgDAF12 agonist: H. glycines DAF-12 receptor agonists, primary screen, cell-based, luminescence, HEK293, GAL4 fusion, UAS-luciferase; HEK293 GAL4-hgDAF12 UAS-luciferase reporter, agonist luminescence; normalized to butyrate control; activation, % at 6.8 µM; 1.8% of 370,000 active; AID 687014, 2013;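 active = activation above a cutoff set at the mean of all screened compounds plus 3 SD, cut at about 10% in these data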;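 also: 0% = DMSO wells and 100% = sodium butyrate wells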
ssDAF-12 act: S. stercoralis DAF-12 nuclear receptor activators, primary screen, cell-based, luminescence, HEK293, GRIP1 co-expression, lit1-tk-luc; HEK293 ssDAF-12/GRIP1 lit1-tk-luc reporter; % of 3 µM dafachronic acid response; activation, % at 6.8 µM; 1% of 370,000 active;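 active = activation above the mean over all tested compounds plus 3 SD, cut at about 0.9% in these data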;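 also: 0% = DMSO-only wells and 100% = 3 µM delta7-dafachronic acid wells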
DAX1 inh-1: DAX1 (NR0B1) inhibitors on StAR promoter, primary screen, cell-based, luminescence, SF-1 (NR5A1), full-length DAX-1. HEK293T StAR-luciferase reporter, SF-1/DAX-1 repression relief. inhibition, % at 6.8 µM. 1.1% of 370,000 active. AID 652010, 2013;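 active = inhibition above the mean over all tested compounds plus 3 SD, cut at about 3.6% in these data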;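 also: 0% = DAX-1 cells with DMSO and 100% = cells lacking DAX-1 with DMSO; higher inhibition means more luminescence from relief of DAX-1 repression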
DAX1 inh-2: DAX1 (NR0B1) inhibitors, primary screen, cell-based, HEK293, Gal4-DAX1, luciferase luminescence; 0.99% of 340,000 active; HEK293 Gal4-DAX1 luciferase reporter; Nuclear receptor subfamily 0 group B member 1 (Homo sapiens), P51843; inhibition, % at 6.75 µM; AID 504766, 2011;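 active = inhibition above the mean over all tested compounds plus 3 SD, cut at about 4.2% in these data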;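 also: 0% = DAX1-transfected cells with DMSO and 100% = empty-vector control cells with DMSO; inhibition shows as a rise in luminescence from relieved DAX1 repression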
Target sequence (P51843 207-470 limits assumed): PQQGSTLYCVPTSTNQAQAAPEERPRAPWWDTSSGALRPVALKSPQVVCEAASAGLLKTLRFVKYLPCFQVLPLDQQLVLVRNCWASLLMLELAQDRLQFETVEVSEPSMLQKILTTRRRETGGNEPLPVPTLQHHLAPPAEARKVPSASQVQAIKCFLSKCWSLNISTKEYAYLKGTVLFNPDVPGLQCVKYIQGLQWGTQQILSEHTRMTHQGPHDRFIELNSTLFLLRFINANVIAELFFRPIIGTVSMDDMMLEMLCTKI
hcDAF12 agonist: H. contortus DAF-12 nuclear receptor activators, primary screen, cell-based, luminescence, HEK293, lit1-tk-luc reporter | HEK293 hcDAF-12 lit1-tk-luc reporter; 0% DMSO, 100% Δ7-dafachronic acid | activation, % at 6.8 µM | 1.4% of 370,000 active | AID 652067, 2013;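 active = activation above the mean of all tested compounds plus 3 SD, cut at about 5.5% in these data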;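 also: 100% = response to 3 µM Δ7-dafachronic acid high control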
An asterisk follows results filed as active; . = not tested or not shown.

SMILES | hgDAF12 agonist | ssDAF-12 act | DAX1 inh-1 | DAX1 inh-2 | hcDAF12 agonist
CSc1nccc(N/N=C/c2ccccc2)n1 | 10.9* | 0.4 | 0.2 | 5.1* | 1.7
Cc1ccc2cc(COC(=O)c3cccc([N+](=O)[O-])c3)c(=O)[nH]c2c1 | -1.0 | 0.0 | 0.5 | 4.5* | 1.1
O=[N+]([O-])c1cccc(COc2ccc(CO)cc2)c1 | 18.8* | 2.6* | 1.9 | . | 7.0*
O=C(Nc1cccc(C(=O)Nc2ccc(F)cc2F)c1)c1ccccc1 | -0.5 | -1.3 | -0.5 | 7.2* | -2.8
CC(C)C[C@@H]1COc2cccc(N3CCC[C@H]3CO)c2S(=O)(=O)N1 | 0.5 | -0.8 | 3.6* | . | 2.2
Cc1ccc(N/C=C/C(=O)c2ccco2)c(O)c1 | -0.3 | -1.5 | 0.7 | 6.1* | -0.6
Cc1ccc(OCC(=O)N2CCN(c3nnc(-c4ccccc4)c4ccccc34)CC2)cc1 | -4.9 | -2.2 | -1.7 | -3.6 | -3.3
Cc1ccc(NC(=O)COc2ccc(N(C)C(=O)C(C)(C)C)cc2)cc1S(=O)(=O)N1CCCCC1 | -9.1 | -2.1 | -6.9 | -3.0 | -4.1
N=c1oc2ccc3ccccc3c2cc1-c1nc(-c2ccccc2)cs1 | 0.8 | 0.3 | 0.8 | 0.5 | 6.2*
COc1ccc(NC(=S)N/N=C/c2ccc(F)cc2)cc1OC | 11.2* | -1.3 | 1.9 | -0.4 | -0.2
COc1cccc(Cn2cc(COC(=O)NCCc3ccccc3)nn2)c1 | -1.9 | -1.3 | 0.5 | . | -1.3
c1ccc(-c2ncc(CSc3nncn3-c3ccccc3)s2)cc1 | 0.2 | -1.4 | -0.8 | -0.3 | -0.3
CCc1ccc(NC(=O)CSc2nc3ccccc3nc2N2CCCC2)cc1 | -0.7 | -1.5 | -1.0 | -0.2 | -1.2
NC(=O)C(CCCCN1CCCCC1)(c1ccccc1)c1ccccc1 | 0.1 | -0.5 | 4.1* | 1.6 | -1.9
Cc1cc(NC(=O)c2cccs2)ncc1NC(=O)C(C)(C)C | 9.6 | 1.1* | 2.7 | 2.2 | 3.0
N#C/C(=C\c1ccc(OCc2ccc(C(=O)O)cc2)cc1)C(=O)NCc1ccccc1 | -0.1 | -1.3 | 0.4 | 1.7 | 0.4
Cc1ccc(C(C)(C)NC(=O)C2CCC(=O)N(CC3CCCCC3)C2)cc1 (stereo unspecified) | 2.7 | -0.9 | -0.4 | -0.4 | -1.7
CC1(C)Oc2ccc(C(=O)N3CCCC3)cc2NC1=O | -0.4 | -0.9 | -0.4 | . | 2.3
O=S1(=O)c2ccc(Br)cc2OC[C@@H](Cc2ccccc2)N1Cc1cn(Cc2ccccc2)nn1 | -0.5 | -1.8 | 0.7 | . | 0.1
CC(=O)N1CCN(c2nnc(-c3ccc(C)cc3)c3ccccc23)CC1 | -2.3 | 1.1* | -0.6 | 0.2 | 0.5
N/C(=N\OC(=O)COc1ccc2ccccc2c1Br)c1ccccn1 | 10.2 | 0.2 | 2.5 | 0.4 | 2.2
CCN(CC(=O)Nc1c(F)cccc1F)C(=O)C1CCN(S(=O)(=O)c2ccccc2C(=O)OC)CC1 | -0.6 | -1.3 | 1.8 | 2.3 | -1.1
COc1ccc(NC(=O)c2ccc3c(c2)OCO3)cc1Cl | 10.5* | 0.7 | 4.0* | 1.9 | 2.6
O=C(CCS(=O)(=O)c1cccc2nsnc12)NC1CCCCC1 | -0.8 | -1.5 | -0.3 | 0.5 | -0.1
COc1ccc(C)cc1-n1nnnc1SC/C(O)=C(\C#N)c1nc2ccccc2[nH]1 | -1.3 | -1.0 | 0.5 | 0.9 | 2.2
COc1ccc(NC(=O)c2ccccn2)cc1OC | 11.6* | -0.2 | 1.1 | 4.4* | 2.5
